According to PubChem BioAssay AID493231 (Broad Institute, 2011):
Results with a measured potency or affinity are listed apart. Calls of active or inactive are those of the source. How the calls were made is not given here.

Target: Acyl-homoserine lactone acylase PvdQ (Pseudomonas aeruginosa (strain ATCC 15692 / DSM 22644 / CIP 104116 / JCM 14847 / LMG 12228 / 1C / PRS 101 / PAO1)) (UniProt Q9I194)
Test: PvdQ acylase enzyme activity blockers – biochemical, fluorescence, plate reader and imaging, cherry-picks, dose response (AID 493231);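 further: more negative values mean stronger inhibition of the acylase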
Conditions: purified PvdQ acylase, fluorogenic substrate; series mostly up to 10 µM

Chain of Acyl-homoserine lactone acylase PvdQ (Pseudomonas aeruginosa (strain ATCC 15692 / DSM 22644 / CIP 104116 / JCM 14847 / LMG 12228 / 1C / PRS 101 / PAO1)) (Q9I194 whole entry, looked up): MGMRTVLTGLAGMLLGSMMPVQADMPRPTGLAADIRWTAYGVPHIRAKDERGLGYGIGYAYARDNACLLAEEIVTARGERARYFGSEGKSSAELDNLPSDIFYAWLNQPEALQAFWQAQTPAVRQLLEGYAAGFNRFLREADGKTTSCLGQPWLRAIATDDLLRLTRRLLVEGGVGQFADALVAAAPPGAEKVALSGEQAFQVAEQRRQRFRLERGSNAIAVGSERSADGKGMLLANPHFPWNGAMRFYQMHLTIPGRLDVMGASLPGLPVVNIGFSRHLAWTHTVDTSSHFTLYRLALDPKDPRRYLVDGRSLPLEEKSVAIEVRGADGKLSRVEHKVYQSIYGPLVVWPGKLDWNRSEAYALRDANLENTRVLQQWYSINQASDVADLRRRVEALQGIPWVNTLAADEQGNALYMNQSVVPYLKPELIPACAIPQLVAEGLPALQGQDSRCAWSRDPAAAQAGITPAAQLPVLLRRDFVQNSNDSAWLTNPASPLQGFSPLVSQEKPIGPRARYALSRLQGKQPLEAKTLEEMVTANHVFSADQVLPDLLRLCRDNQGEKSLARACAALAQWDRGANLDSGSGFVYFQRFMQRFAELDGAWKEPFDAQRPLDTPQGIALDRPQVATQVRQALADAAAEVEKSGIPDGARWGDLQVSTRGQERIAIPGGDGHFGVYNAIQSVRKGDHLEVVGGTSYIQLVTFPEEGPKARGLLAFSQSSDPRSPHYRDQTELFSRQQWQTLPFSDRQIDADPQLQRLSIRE

outcome, inactive:
CCCc1nc2sc3ccccc3c(=O)c2c(=O)n1Cc1ccccc1
Cc1ccccc1NC(=O)Cn1nc(-c2ccccc2)nc1-c1ccccc1
CC[N+](CC)(CC)C/C=C/CN1CCCCC1
O=C(Nc1nc2cc3c(cc2s1)OCO3)C1=COCCO1
O=C(O)c1cc2nccc(-c3ccco3)n2n1
COC(=O)C(C(=O)OC)c1ncccc1[N+](=O)[O-]
O=C(NCC1CCCCC1)c1cc(Br)ccc1Cl
CCn1c(SCC(=O)N/N=C/c2ccc(C)o2)nnc1-c1ccc(C(C)(C)C)cc1
COc1ccc(OC2CCN(S(=O)(=O)c3ccc(OC)c(OC)c3)CC2)cc1
COc1cccc(CN(C)CC(=O)NNC(=O)c2ccc(Cl)cc2)c1
Cc1ccsc1C(=O)NCCC(c1ccccc1)c1ccccc1
NC(=O)COC(=O)c1ccc(-c2ccccc2)cc1
O=[N+]([O-])c1nn(-c2ccc(Cl)cc2)n(O)c1=NCc1ccccc1
Cc1cc(=O)[nH]c(SCC(=O)Nc2ccc(Br)cn2)n1
Cc1nn(S(=O)(=O)c2ccccc2)c(C)c1S(=O)(=O)N1CCOCC1
COc1ccc(Cl)cc1C(=O)Nc1ccc(N(C)C(C)=O)cc1
COc1ccc(OCCCC(=O)Nc2cccc(SC)c2)cc1
CN1C(=O)S/C(=C\c2ccc(-n3cncn3)cc2)C1=O
CCOC(=O)c1ccc(N2CCN(c3ccccc3F)CC2)c(NC(=O)Nc2cccc(OC)c2)c1
CS(=O)(=O)N1CCN(C(=O)Nc2ccccc2)CC1
Clc1ccc2nc3c4ccccc4cnn3c2c1
N#C/C(=C\c1ccc([N+](=O)[O-])cc1)c1ccccn1
C=CCC1S/C(=N/N=C/c2cccs2)NC1=O (stereo not given)
COc1ccc(Cl)c(NCCC(=O)O)c1
Cc1ncc(CN2CCN(Cc3ccc(F)cc3)C(CCO)C2)s1 (stereo not given)
CCOC(=O)c1ccc(Nc2ncccc2[N+](=O)[O-])cc1
Cc1ccc2[nH]c(=O)c(CC=C(Cl)Cl)c(C)c2c1
Cc1ccc(CCNC(=O)CCS(=O)(=O)c2ccc(Br)cc2)cc1
CC(=O)c1c(C)[nH]c(C(=O)COC(=O)c2cccs2)c1C
CSC(=S)N/N=C/c1ccccc1
O=C1CC(c2ccccc2)Cc2nc(NC3CC3)ncc21 (stereo not given)
O=C1CCCN=C(Nc2ccc(F)c(Cl)c2)S1
NC(=O)c1ccc(NC(=O)COC(=O)c2n[nH]c3ccccc23)cc1
Cc1cc(/C=C2\Cc3ccccc3C2=O)c(C)n1-c1ccccc1
O=C(Cc1cccc(NC(=O)C2CCN(C(=O)C3CCCCC3)CC2)c1)Nc1cccc(C(=O)N2CCCCC2)c1
